# Inconclusive results are not listed. Activity calls are given as the source filed them. Rule for the calls: active = hit-call score of the fitted dose curve at least 0.9, where 1 is the maximum; inconclusive = response in the unintended direction; inactive = score below 0.9.
# Tested on: frog Peroxisome Proliferator-activated Receptor-alpha (PPARa), gene 398843
# Assay: ATG_frPPARa_EcoTox2: Attagene TRANS-FACTORIAL EcoTox-2 HepG2 Assay for frog Peroxisome Proliferator-activated Receptor-alpha (PPARa)
# Protocol: ATG_EcoTox2 is a cell-based, multiplexed assay created by modifying the existing Attagene TRANS-FACTORIAL system to include a panel of nuclear receptors from some or all the following species: human (Homo sapiens), african clawed frog (Xenopus laevis), rainbow trout (Oncorhynchus mykiss), japanese medaka (Oryzias latipes), and zebrafish (Danio rerio). The ECOTOX2-FACTORIAL format uses HepG2, a human liver cell line, with measurements taken at 24 hours after chemical dosing in a 24-well plate. ATG_frPPARa_EcoTox2 is one of 29 assay components calculated in the ATG_EcoTox2 assay. It is designed to make measurements of mRNA induction, a form of inducible reporter, as detected with fluorescence intensity signals by Reverse transcription polymerase chain reaction (RT-PCR) and Capillary electrophoresis technology.The assay endpoint ATG_frPPARa_EcoTox2 was analyzed in the positive analysis fitting direction relative to DMSO as the negative control and baseline of activity. Using a type of inducible reporter, measures of mRNA for gain-of-signal activity can be used to understand the reporter gene at the transcription factor-level as they relate to the gene PPARa. Furthermore, this assay endpoint can be referred to as a primary readout, because this assay has produced multiple assay endpoints where this one serves a reporter gene function. To generalize the intended target to other relatable targets, this assay endpoint is annotated to the nuclear receptor intended target family, where the subfamily is non-steroidal.
# Human liver HepG2 cells are transiently transfected with multiple reporter transcription units (MRTUs) in 6-well plates using FuGene 6 reagent (Roche; 3 ml FuGene/1 mg DNA). The MRTU constructs are regulated by a cis-regulating element (promoter). Each RTU expresses a GAL4-UAS that regulates the transcription of a nearby target reporter gene sequence. A major difference between the CIS and TRANS system is that in CIS activities of endogenous TFs are measured, whereas the TRANS assay evaluates changes in activities of exogenous, chimeric NR-Gal4 proteins. […] At the end of 24 hour incubation, total RNA was isolated using TriZol reagent (Invitrogen). The isolated RNA is then reverse-transcribed using oligo(dT) primer and Mo-MLV reverse transcriptase (Invitrogen) with DNAse I (Ambion) treatment for 30 min. The one-tenth of the produced cDNA was amplified by PCR using Taq DNA polymerase (Invitrogen) and two reporter sequence-specific primers. […] The fragments were purified using Qiaquick PCR columns (Qiagen), analyzed on an ABI 3130xL genetic analyzer (Applied Biosystems) with peak positions identified by using a set of X-rhodamine (ROX)-labeled MapMarker1000 molecular weight standards (BioVentures). […]
Compound,AC50,outcome
O=C(O)C(F)(F)C(F)(F)C(F)(F)C(F)(F)C(F)(F)C(F)(F)C(F)(F)F,75 µM (active),–
O=S(=O)(O)C(F)(F)C(F)(F)C(F)(F)C(F)(F)C(F)(F)C(F)(F)F,–,inactive
O=P(Oc1ccccc1)(Oc1ccccc1)Oc1ccccc1,–,inactive
[Cl][Sn]([c]1ccccc1)([c]1ccccc1)[c]1ccccc1,–,inactive

# Source: PubChem BioAssay AID2284344 (EPA ToxCast)
